Experimental findings from PubChem BioAssay (NCATS) are described below.

Values without a mark were called inactive. Records with an inconclusive call do not appear. Active and inactive are the calls of the source. The call rests on the fitted dose curve; in most records, active means well fitted curve in the direction sought with a large enough effect; inconclusive means small, poorly fitted or top-dose-only effect, or another doubt; inactive means no such curve, though single readings can be large; an effect the other way counts as inactive or inconclusive.

Assay [1] is described as follows: OV-KATE Cancer Cell Toxicity qHTS against the NCATS CANVASS Library (AID 1347345). Further: potency means the concentration at half of the fitted maximal effect. Summed up:
(§1)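 Following a 4 h pre-incubation of 1000 seeded cells, compounds were pinned in an 11-pnt dilution series and left for 72 h; viability then came from CellTiter-Glo.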

A short description of assay [2]: U-118MG Cancer Cell Toxicity qHTS against the NCATS CANVASS Library (AID 1347351). Further: potency means the concentration at half of the fitted maximal effect. Summed up: as §1
Assay [3] can be described thus: COV-362 Cancer Cell Toxicity qHTS against the NCATS CANVASS Library (AID 1347352). Further: series mostly up to about 38 µM. A digest of the protocol:
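Toxicity was measured as CellTiter-Glo luminescence after 72 h exposure to an 11-point compound series. Compound was added to 1000 cells/well 4 h after seeding.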
On the technique in general: Quantitative high-throughput screening tests each substance at several concentrations.

Assay [4] in a line: HPAF-II 24hr Apoptosis Induction qHTS against the NCATS CANVASS Library (AID 1347356). A digest of the protocol:
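Caspase-Glo 3/7 luminescence, read after 15 min room-temperature development, measures apoptosis in HPAF-II cells treated 24 h at 37 degrees C with an 11-point concentration series; 500 cells/well; doxorubicin control.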

The nature of assay [5]: HPAF-II 12hr Apoptosis Induction qHTS against the NCATS CANVASS Library (AID 1347358). Summed up:
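Caspase-3/7 activation by DEVD-substrate luminescence (Caspase-Glo 3/7, 15 min, room temperature) after a 12-hour compound exposure in 11 concentrations, of HPAF-II pancreatic cells seeded at 500/well in DMEM with 10% FBS.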

Assay [6] in a line: HEK293 24hr Apoptosis Induction qHTS against the NCATS CANVASS Library (AID 1347359). A digest of the protocol:
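HEK293 cells, 500 per well, exposed to an 11-point compound series for 24 hours at 37 degrees C. Caspase 3/7 activity read by Caspase-Glo luminescence (DEVD substrate) after 15 min at room temperature.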

Assay [7] in a line: HPAF-II 18hr Apoptosis Induction qHTS against the NCATS CANVASS Library (AID 1347360). A digest of the protocol:
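Caspase-Glo 3/7 luminescence (DEVD substrate) after 15 min RT; HPAF-II, 500 cells/well, 18 h compound exposure at 37 degrees C, qHTS series; doxorubicin control 0.1nM - 4uM.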

A short description of assay [8]: HEK293 12hr Apoptosis Induction qHTS against the NCATS CANVASS Library (AID 1347361). Further: potency means the concentration at half of the fitted maximal effect. Summed up: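 500 HEK293 cells/well; cpds pin-transferred, 11-pt conc series; 12 h, 37 degrees C/5% CO2; Caspase-Glo 3/7 added, 15 min RT dark; luminescence.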
In assay [9] the target is Luciferin 4-monooxygenase (Photinus pyralis) (UniProt P08659). Nature of the assay: Firefly luciferase counterscreen qHTS: Assay Interference Panel against the NCATS CANVASS Library (AID 1347363). Further: series mostly up to about 57 µM. Summed up: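 Purified P. pyralis luciferase (0.04 ug/mL, 4x reagent) added to Tris-acetate buffer with 0.013 mM D-luciferin, 0.013 mM ATP and 13.3 mM Mg-acetate; compounds preincubated 15 min, then luminescence read after 5 min, RT.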
(In general: The purpose of a counterscreen is to sort out artefacts and off-target activity.)

A short description of assay [10]: KB-3-1 Cancer Cell Toxicity qHTS against the NCATS CANVASS Library (AID 1347366). Further: nearly all actives have a fitted effect of over 75% in size. Further: potency means the concentration at half of the fitted maximal effect. A digest of the protocol: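 500 KB-3-1 cells/well; compounds pin-transferred, 11-pnt series; 72 hr, 37C/5% CO2; CellTiter-Glo, 10 min RT; luminescence read-out.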
Assay [11] can be described thus: qHTS for ATAD5 Agonist screened against the NCATS CANVASS Library (AID 1347367). A digest of the protocol: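 Luminescence read-out: ATAD5-driven luciferase in stably transfected HEK 293T cells, which rises post-transcriptionally with DNA damage. Cells were exposed 16hr at 37C to test compound; a CellTiter-Fluor fluorescence read (1hr) measured viability first.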

The nature of assay [12]: MCF7 Cancer Cell Toxicity qHTS against the NCATS CANVASS Library (AID 1347369). Further: potency means the concentration at half of the fitted maximal effect. Summed up: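 Luminescent ATP signal (CellTiterGlo) served as the cytotoxicity read-out after MCF7 breast cancer cells had been incubated 72 hr at 37C with natural products in an 11-point titration.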
Assay [13] is described as follows: J3T Cancer Cell Toxicity qHTS against the NCATS CANVASS Library (AID 1347371). Further: potency means the concentration at half of the fitted maximal effect. Summed up: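 Cytotoxicity read as CellTiterGlo ATP luminescence after 72 h incubation (37C, 5% CO2) of J3T canine glioma cells (500/well) with an 11-point compound series.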
In assay [14] the target is Nuclear receptor subfamily 1 group I member 3 (Homo sapiens) (UniProt Q14994). Nature of the assay: qHTS for Constitutive Androstane Receptor (CAR) Antagonist screened against the NCATS CANVASS Library (AID 1347372).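 Further: cells stimulated with 50 nM CITCO agonist so inhibition reflects antagonism; luciferase from CYP2B6 promoter reporter driven by hCAR in HepG2 cells; series mostly up to about 46 µM.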 Summed up:
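Luminescence readout (ONE-Glo, 30 min RT) of CYP2B6-2.2kb reporter in HepG2-hCAR cells after 24hr, 37C treatment with compound against 50 nM CITCO; CellTiter-Fluor viability read beforehand.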

Assay [15] shares this target. Nature of the assay: qHTS for Constitutive Androstane Receptor (CAR) Agonist screened against the NCATS CANVASS Library (AID 1347373).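 Further: every well also contained 1.5 µM PK11195 alongside the test compound.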 A digest of the protocol:
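Agonist mode with 1.5uM PK11195 present: compounds for 24hr on HepG2-hCAR-CYP2B6 cells. CellTiter-Fluor fluorescence (ex 405, em 540 nm) gives viability; ONE-Glo luminescence reports CAR activation.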

A short description of assay [16]: 10-beta competent E. coli microbial cell viability qHTS against the NCATS CANVASS Library (AID 1347376). Further: series mostly up to about 46 µM. A digest of the protocol: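 Read-out: BacTiter-Glo ATP luminescence, taken 20 min after reagent addition. Beforehand, 10-beta competent E. coli at 0.2 OD had been incubated overnight at 37C with compounds at 11 concentrations.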
Assay [17] in a line: qHTS for H2AX Agonists against the NCATS CANVASS Library (AID 1347378). Further: potency means the concentration at half of the fitted maximal effect. A digest of the protocol: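 TR-FRET readout (ex 320 nm, em 665/620 nm ratio) of phospho-H2AX (S139) in CHO-K1 lysates. Cells treated 3 hr at 37C with compound titration, 0.76% DMSO; lysis 30 min, antibody detection 24 hr at RT.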
Assay [18] in a line: qHTS for Inflammasome Signaling Inhibitors: IL-1-beta AlphaLISA screen against the NCATS CANVASS Library (AID 1347379).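 Further: human THP-1 cells primed with LPS then triggered with ATP.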 Summed up: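 Secreted IL-1B from human THP-1 cells quantified by AlphaLISA 16 hr after compound addition (final up to 57.5 uM). A 1 hr compound pretreatment preceded inflammasome activation with 250 ng/mL LPS plus 1.25 mM ATP (final).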
Assay [19] in a line: Inflammasome Signaling qHTS Counterscreen: IL-1-beta AlphaLISA counterscreen against the NCATS CANVASS Library (AID 1347381).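 Further: cell-free check with purified IL-1β in medium and no THP-1 cells; series mostly up to about 57 µM.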 Summed up: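 Purified IL-1-beta (4 pg/well) + compound, 11-pt conc. series; acceptor beads 6 ug/mL + biotin-Ab 0.6 nM final, 1 h RT; SA-donor 24 ug/ml final, 30 min dark RT; read ex 680/em 615.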
A short description of assay [20]: Viability qHTS for inhibitors of the SERCaMP assay screened against the NCATS CANVASS Library (AID 1347400). Further: nearly all actives have a fitted effect of over 70% in size. Further: potency means the concentration at half of the fitted maximal effect. Summed up:
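CellTiter-Glo luminescence measured cytotoxicity after 48 h at 37C of compound treatment (11-point series). Cells were SH-SY5Y-GLuc SERCaMP MJH297 derivatives, seeded at 1000 per well 4 h beforehand.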

Chain of Luciferin 4-monooxygenase (Photinus pyralis) (P08659 whole entry, looked up): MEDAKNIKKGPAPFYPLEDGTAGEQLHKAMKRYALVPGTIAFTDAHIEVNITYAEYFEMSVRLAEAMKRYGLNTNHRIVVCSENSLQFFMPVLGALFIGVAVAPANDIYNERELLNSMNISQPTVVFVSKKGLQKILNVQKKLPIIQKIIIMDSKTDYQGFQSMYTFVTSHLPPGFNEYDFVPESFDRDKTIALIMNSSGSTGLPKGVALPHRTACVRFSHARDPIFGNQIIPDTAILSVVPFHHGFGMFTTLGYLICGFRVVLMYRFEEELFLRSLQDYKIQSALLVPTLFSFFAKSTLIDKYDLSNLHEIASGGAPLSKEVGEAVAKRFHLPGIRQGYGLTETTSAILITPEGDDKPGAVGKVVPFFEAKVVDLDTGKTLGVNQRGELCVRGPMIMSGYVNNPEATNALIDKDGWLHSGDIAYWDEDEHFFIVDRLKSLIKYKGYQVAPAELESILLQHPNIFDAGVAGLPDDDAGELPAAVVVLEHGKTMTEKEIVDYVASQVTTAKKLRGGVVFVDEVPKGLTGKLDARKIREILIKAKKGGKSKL
Chain of Nuclear receptor subfamily 1 group I member 3 (Homo sapiens) (Q14994 whole entry, looked up): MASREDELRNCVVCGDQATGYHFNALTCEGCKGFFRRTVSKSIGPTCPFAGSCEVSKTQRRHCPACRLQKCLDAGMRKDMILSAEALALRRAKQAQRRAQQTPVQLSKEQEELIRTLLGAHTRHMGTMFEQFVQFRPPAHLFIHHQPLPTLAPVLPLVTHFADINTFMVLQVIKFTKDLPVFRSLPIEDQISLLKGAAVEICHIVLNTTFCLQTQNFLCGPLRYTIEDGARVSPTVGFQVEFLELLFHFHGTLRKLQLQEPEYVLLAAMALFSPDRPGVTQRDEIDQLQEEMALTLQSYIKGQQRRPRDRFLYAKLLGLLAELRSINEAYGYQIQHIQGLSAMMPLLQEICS

As to `C[C@@H](CCC[C@]1(C)C(=O)C=C[C@]23C[C@H]4C[C@H](O[C@@]4(C)C2)C31)C(=O)N[C@@H](CO)C(=O)O` (some centres not stated), the Potency result in assay [1], in [2], in [3], in assay [5], in assay [6] and in assay [7] was “inactive” each time. For the same compound, the Potency entry in assay [8], in assay [9], in assay [10], in assay [11], in [12] and in [13] was “inactive” each time. For the same compound, the Potency entry in assay [14], in [17], in [18] and in assay [20] was “inactive” each time. For the same compound, the compound was classed as inactive in assay [4], in assay [15], in [16] and in [19].
`C/C=C/c1cc(OC)c2c(c1)[C@@H](C)[C@H](c1ccc(O)c(OC)c1)O2`: the Potency result in assay [1], in [2], in [3], in [5], in [6] and in [7] was “inactive” in each case. Moreover, the Potency result in assay [8], in assay [9], in [10], in assay [11], in assay [12] and in assay [13] was “inactive” in each case. The Potency entry in assay [14], in assay [17], in assay [18] and in [20] was “inactive” throughout. Also, the result in assay [4], in assay [15], in assay [16] and in [19] was inactive.
Take `O=C(O)CC1OC(=O)c2c(O)cccc21` (configuration not stated): the Potency result in assay [1], in assay [2], in [3], in [5], in assay [6] and in assay [7] was “inactive” throughout. Also, the Potency entry in assay [8], in assay [9], in assay [10], in assay [11], in assay [12] and in assay [13] was “inactive” each time. In addition, the Potency entry in [14], in assay [17], in assay [18] and in assay [20] was “inactive” in each case. Moreover, the outcome in assay [4], in [15], in [16] and in assay [19] was inactive.
Regarding `C[C@H]1C[C@@H]([C@@H]2CC[C@]34O[C@H](CC[C@@]35C[C@H](C)C(=O)O5)CN24)OC1=O`, the Potency result in [1], in assay [2], in assay [3], in [5], in assay [6] and in [7] was “inactive” throughout. The Potency result in assay [8], in [9], in assay [10], in assay [11], in assay [12] and in assay [13] was “inactive” in each case. The Potency entry in assay [14], in assay [17], in assay [18] and in assay [20] was “inactive” in each case. Moreover, the compound was called inactive in [4], in assay [15], in [16] and in [19].
`CC1=CC2=C[C@H](C)C[C@@]23OC(=C(C)C3=O)CC(C)(C)/C=C/C1=O`: the Potency is 838 nM (active) in assay [1]; 749 nM (active) in assay [2]; 935 nM (active) in assay [8]; 2640 nM (active) in assay [10]; 1650 nM (active) in assay [12]; 935 nM (active) in [13]. Also, the Potency is 1720 nM (active) in assay [17], 1090 nM (active) in [18] and 1520 nM (active) in assay [20]. Besides, the result in assay [4], in assay [15], in assay [16] and in assay [19] was inactive. Besides, the Potency result in assay [5], in assay [7], in [9], in assay [11] and in assay [14] was “inactive” throughout.
Take `CC(=O)[C@@H]1[C@@H](O)C[C@H]2[C@]3(C)CC[C@H]4C(C)(C)CCC[C@]4(CO)[C@H]3C[C@H]3OC(=O)[C@@H]1[C@@]32C`: the Potency result in [1], in assay [2], in assay [3], in assay [5], in assay [6] and in [7] was “inactive” each time. The Potency result in assay [8], in assay [9], in [10], in assay [11], in assay [12] and in assay [13] was “inactive” each time. Also, the Potency entry in [14], in assay [17], in assay [18] and in [20] was “inactive” in each case. Also, the compound was called inactive in [4], in [15], in [16] and in assay [19].
Take `O=Cc1ccc2n1C[C@@]1(C[C@H](O)[C@H](O)CO1)OC2`: the Potency result in assay [1], in [2], in [5], in assay [6], in assay [7] and in assay [8] was “inactive” throughout. Moreover, the Potency result in assay [9], in assay [10], in assay [11], in assay [12], in [13] and in assay [14] was “inactive” each time. In addition, the Potency entry in assay [17], in assay [18] and in assay [20] was “inactive” each time. The result in assay [4], in assay [15], in assay [16] and in [19] was inactive.
